Screens as filed in PubChem BioAssay.
This is a sample that favours compounds with a hit; in the whole collection about 3.4% have one here.
RE007 growth inh: less growth of the S. pombe RE007 Vpr strain | S. pombe RE007 Vpr strain, BacTiter-Glo ATP luminescence, 24 h | Potency, µM (top dose mostly 92.2 µM), most hits filed as inhibitors | 0.21% of 360,000 active; active = well fitted falling curve with a large enough effect; inconclusive = small, poorly fitted or top-dose-only effect; inactive = no such curve, though single readings can be large or run the other way; note: nearly all actives have a fitted effect of over 50% in size
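Fission yeast strain RE007, carrying one chromosomally integrated HIV-1 vpr copy, was seeded at OD 0.01 in PMG+AL medium with 23 nL pinned compound. After 24 h at 30 °C and 99% humidity, viability was read by BacTiter-Glo luminescence.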
Sm TGR inh: S. mansoni TGR enzyme inhibition | Q962Y6 | purified TGR, DTNB reduction, TNB absorbance 405 nm | Potency, µM (highest dose often 114 µM), usual class: inhibitors | 3% of 360,000 active; note: nearly all actives have a fitted effect of over 60% in size
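Kinetic colorimetric format: TGR-catalysed, NADPH-driven DTNB reduction monitored via TNB absorbance. Enzyme dispensed at 20 nM; compound exposure 15 min at room temperature before reaction start.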
AmpC inh detg: inhibitors of E. coli AmpC beta-lactamase with detergent; AmpC hydrolysis of nitrocefin, absorbance 480 nm, 0.01% Triton; Potency, µM (highest dose often 114 µM), actives largely listed as inhibitors; 0.041% of 370,000 active; AID 485294; note: nearly all actives have a fitted effect of over 25% in size
Target sequence (P00811 whole entry, looked up): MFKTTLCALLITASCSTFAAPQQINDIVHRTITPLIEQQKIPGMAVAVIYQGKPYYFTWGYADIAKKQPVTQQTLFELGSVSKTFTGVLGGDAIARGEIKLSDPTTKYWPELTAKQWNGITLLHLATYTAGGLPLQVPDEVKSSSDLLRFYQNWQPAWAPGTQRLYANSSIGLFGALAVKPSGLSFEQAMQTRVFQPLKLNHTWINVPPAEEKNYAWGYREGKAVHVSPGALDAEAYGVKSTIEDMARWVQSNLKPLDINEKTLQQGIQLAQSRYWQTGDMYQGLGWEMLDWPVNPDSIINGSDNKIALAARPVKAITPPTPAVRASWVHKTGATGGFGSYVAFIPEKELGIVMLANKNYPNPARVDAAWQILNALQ
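AmpC (5.3 nM in the dispensed reagent) in 20 mM phosphate pH 7.0 with 0.01% (detergent screen) or 0.0001% Triton X-100 was preincubated with compounds for 15 min at room temperature. Nitrocefin was then added from an 800 uM solution, and hydrolysis was followed at 480 nm.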
AmpC inh no detg: inhibitors of E. coli AmpC beta-lactamase without detergent; AID 485341; 0.52% of 330,000 active; AmpC nitrocefin hydrolysis, absorbance 480 nm, 0.0001% Triton; P00811; Potency, µM (top dose mostly 57.1 µM), hits mostly inhibitors; note: nearly all actives have a fitted effect of over 20% in size
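AmpC (5.3 nM in the dispensed reagent) in 20 mM phosphate pH 7.0 with 0.01% (detergent screen) or 0.0001% Triton X-100 was preincubated with compounds for 15 min at room temperature. Nitrocefin was then added from an 800 uM solution, and hydrolysis was followed at 480 nm.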
FBPA Giardia inh: inhibitors of Giardia lamblia fructose-1,6-bisphosphate aldolase. purified Giardia FBPA. 0.71% of 290,000 active. Potency, µM (doses to about 59.6 µM), actives largely listed as inhibitors. AID 2451. A8B2U2; note: nearly all actives have a fitted effect of over 55% in size
Target sequence (A8B2U2 whole entry, looked up): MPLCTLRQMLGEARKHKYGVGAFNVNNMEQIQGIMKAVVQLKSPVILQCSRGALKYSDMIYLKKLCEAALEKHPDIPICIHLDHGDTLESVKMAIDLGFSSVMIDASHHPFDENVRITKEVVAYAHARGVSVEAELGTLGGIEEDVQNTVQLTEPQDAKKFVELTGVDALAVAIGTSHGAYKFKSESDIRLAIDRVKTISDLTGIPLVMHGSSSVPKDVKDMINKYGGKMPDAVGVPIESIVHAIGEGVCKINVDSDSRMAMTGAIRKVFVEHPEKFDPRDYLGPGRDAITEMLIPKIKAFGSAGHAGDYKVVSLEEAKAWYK
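Giardia FBPA (40 nM reagent) was preincubated 10 min at RT with compound (up to 57.5 uM final), then substrate plus GAPDH/TPI/NAD/arsenate coupling system with diaphorase/resazurin was added; resorufin fluorescence (525/598 nm) was read after 20 min.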
Of the large screens only hits and unclear results are named; the others gave an inactive call; ! = a repeat was not active. Unless noted, calls come from the whole dose curve; as a rule, active = well fitted curve in the direction sought with a large enough effect; inconclusive = small, poorly fitted or top-dose-only effect, or another doubt; inactive = no such curve, though single readings can be large; an effect the other way counts as inactive or inconclusive.

COC(=O)CCc1c(COC(C)=O)[nH]c(C(=O)OCc2ccccc2)c1C	Sm TGR inh 3.5µM
Cc1ccc2c(c1)c(=O)c1c3n2CCN(CC#N)C3CC1 (stereo not given)	none
Cc1ccc(-c2noc(C3CCCN(S(=O)(=O)c4ccc5ccccc5c4)C3)n2)o1 (stereo not given)	Sm TGR inh 40µM, AmpC inh detg inconclusive
C[C@H](CO)N1C[C@H](C)[C@@H](CN(C)S(=O)(=O)c2cccs2)OCc2cnnn2CCCC1=O	none (no result: Sm TGR inh, AmpC inh detg, AmpC inh no detg, FBPA Giardia inh)
O=C(N/N=C/c1ccccc1)c1ccc(N2CCOCC2)c([N+](=O)[O-])c1	AmpC inh no detg inconclusive
O=C1NC(=S)N(c2ccccc2)C(=O)/C1=C/c1ccco1	Sm TGR inh 14µM
Cc1ccc(C2C=C(c3ccc(Cl)cc3)Nc3nc(NC(=O)c4ccco4)nn32)cc1 (stereo not given)	Sm TGR inh 13µM (no result: RE007 growth inh, AmpC inh no detg, FBPA Giardia inh)
Cc1c(Nc2ncnc3c2cnn3-c2ccccc2)c(=O)n(-c2ccccc2)n1C	AmpC inh no detg 0.141µM
Cc1ccc(CNC(=O)C2CCN(S(=O)(=O)N3CCCCC3)CC2)cc1	none
Cc1c(NS(=O)(=O)c2ccc(N(C)C3CCCCC3)c([N+](=O)[O-])c2)c(=O)n(-c2ccccc2)n1C	none
O=C(Nc1ccc(F)cc1)c1cc(S(=O)(=O)N2CCCCC2)cs1	AmpC inh no detg 22µM
CC1COc2ccccc2C1=O (stereo not given)	none (no result: RE007 growth inh, Sm TGR inh, AmpC inh detg, AmpC inh no detg)
Cc1ccc(S(=O)(=O)c2c(N)n(Cc3ccco3)c3nc4ccccc4nc23)cc1C	Sm TGR inh 10µM
CCc1ccccc1NC(=O)COc1ccc2oc(-c3ccc(OC)cc3)cc(=O)c2c1	none
Cc1cc(C)n(CCc2nc(-c3ccc(C)o3)cs2)n1	Sm TGR inh 7.94µM, FBPA Giardia inh inconclusive
COc1ccc(-c2c(-c3cc(OC)cc(OC)c3)n(C)c3ccc(-c4cccc5[nH]ccc45)cc23)cc1	none (no result: FBPA Giardia inh)
COc1cc(SC)ccc1C(=O)NNC(=O)c1cc(C)oc1C	RE007 growth inh 13µM (no result: FBPA Giardia inh)
CC1(C)CC(=O)C(C2C3=C(CC(C)(C)CC3=O)Oc3ccccc32)C(=O)C1 (stereo not given)	Sm TGR inh 5.01µM
Cc1ccc(C2C=C(c3ccccc3)Nc3nc(NS(=O)(=O)c4ccccc4)nn32)cc1 (stereo not given)	Sm TGR inh 35µM (no result: RE007 growth inh, AmpC inh no detg, FBPA Giardia inh)
CCOC(=O)C1=CN2CCCC[C@@H]2CC1=O	none (no result: Sm TGR inh, AmpC inh detg, FBPA Giardia inh)
CNC(=O)c1c(NC(=O)c2nc3ccccc3s2)sc2c1CCC2	Sm TGR inh 45µM (no result: RE007 growth inh)
Cc1cc([N+](=O)[O-])c(C)cc1-c1ccc(/C=N/NC(=O)c2cccnc2)o1	Sm TGR inh inconclusive, FBPA Giardia inh inconclusive
O=C(CNC(=O)Cn1ccc2ccccc2c1=O)NCCCN1CCCCCC1	none
CCN(C(=O)/C=C/c1ccccc1)C1CCCCC1	none
CCOc1ccccc1N(CC(=O)N/N=C/c1cc(Br)ccc1OC)S(C)(=O)=O	AmpC inh detg inconclusive
CCC(C)(C)NC(=O)C(c1cccs1)N(C(=O)c1ccn[nH]1)c1ccccc1 (stereo not given)	none (no result: Sm TGR inh)
COC(CSc1ncnc2c1oc1nc3c(cc12)COC(C)(C)C3)OC	Sm TGR inh 28µM
COc1cc2c(cc1C1C(C#N)=C(N)OC3=C1C(=O)CC(C)(C)C3)OCO2 (stereo not given)	Sm TGR inh 89.1µM
O=C(CSc1nc(-c2ccncc2)nn1CC(=O)N1CCCCC1)NC1CCCC1	Sm TGR inh 40µM
O=C(O)c1cccc(N2C(=O)/C(=C/c3ccc([N+](=O)[O-])cc3)C=C2c2ccccc2)c1	Sm TGR inh 25.1µM
COc1ccc(OC)c(C2C(C(=O)c3ccco3)=C(O)C(=O)N2CCN2CCOCC2)c1 (stereo not given)	Sm TGR inh inconclusive (no result: RE007 growth inh, FBPA Giardia inh)
Brc1ccc(-c2ccc(CNCc3ccccn3)o2)cc1	Sm TGR inh 40µM, AmpC inh detg inconclusive
COc1cc(NC(=O)CN2CCN(c3ccc(F)cc3)CC2)cc(OC)c1	none (no result: RE007 growth inh, AmpC inh no detg, FBPA Giardia inh)
COCC(=O)Nc1ccccc1-c1ccccc1	AmpC inh detg inconclusive
Cc1ccc2nc(CCl)[n+]([O-])c(-c3ccccc3)c2c1	Sm TGR inh 4.47µM
O=C(O)/C=C/C(=O)Nc1ccccc1-c1ccccc1	Sm TGR inh 10µM
O=C(O)/C=C/C(=O)Nc1ccc2c(c1)C(=O)c1ccccc1C2=O	Sm TGR inh 50µM
Cc1ccc(C)c2[nH]c(=O)c(CN(Cc3nnnn3C3CCCCC3)CC3CCCO3)cc12 (stereo not given)	Sm TGR inh inconclusive
Cc1ccc(-c2ccccc2NC(=O)C2C3C=CC(C3)C2C(=O)O)o1 (stereo not given)	RE007 growth inh inconclusive, Sm TGR inh 35µM
Cc1ccccc1C(=O)Nc1sc(C)c(C)c1C(=O)c1ccccc1	none
CC(=O)N(C)Cc1ccc(C(=O)CCl)cc1	Sm TGR inh 11.2µM
CCOC(=O)N1CCN(c2cc3[nH]c(=S)[nH]c3cc2F)CC1	AmpC inh detg inconclusive
CCOc1ccc(NC2CCN(C(C)=O)CC2)cc1	FBPA Giardia inh inconclusive
CCOC(=O)c1c(C)c(C(=O)NCc2ccc(OC)cc2)c(C)n1CC	none (no result: RE007 growth inh, AmpC inh no detg, FBPA Giardia inh)
Cc1ccc(-c2c(C)c(-c3ccc(F)cc3)nc(N)c2C#N)o1	Sm TGR inh 28µM
Cc1ccc2c(=O)cc(C(=O)Nc3ccc(S(=O)(=O)N4CCCCC4C)cc3)oc2c1C (stereo not given)	none (no result: RE007 growth inh, AmpC inh no detg, FBPA Giardia inh)
Cc1ccc(CNC(=O)c2nc(SCc3ccccc3F)ncc2Cl)cc1	none (no result: RE007 growth inh, AmpC inh no detg, FBPA Giardia inh)
C=CCN1C(=O)/C(=c2\sc3nc(=O)c(Cc4ccccc4)nn3c2=O)c2ccccc21	Sm TGR inh 1.41µM, AmpC inh no detg inconclusive
Cc1noc(C)c1-c1ccc2ncnc(NCc3cccc(Cl)c3)c2c1	none (no result: RE007 growth inh, Sm TGR inh, AmpC inh detg, AmpC inh no detg)
Cc1ccc(NC(=O)c2cc(N3C(=O)C=CC3=O)ccc2N2CCOCC2)cc1	RE007 growth inh 8.91µM, Sm TGR inh 0.708µM
COc1ccc2[nH]cc(/C=N/NS(=O)(=O)c3ccc(C)cc3)c2c1	none
Cc1ccc(S(=O)(=O)/N=C2/NC(=O)/C(=C\c3cc(Br)cc(Br)c3O)S2)cc1	Sm TGR inh 28µM (no result: FBPA Giardia inh)
O=C(CC1C(=O)NC2CCCCC2N1C(=O)c1ccc([N+](=O)[O-])cc1)Nc1ccccc1 (stereo not given)	none (no result: Sm TGR inh)
Cc1ccc(-c2nc3ccc(Cl)cn3c2Cc2ccccc2C(F)(F)F)cc1	none (no result: Sm TGR inh, AmpC inh detg, AmpC inh no detg, FBPA Giardia inh)
